Results filed as inconclusive are left out. A number with no mark means an inactive call. Calls come from the whole dose curve; as a rule, active = well fitted curve in the direction sought with a large enough effect; inconclusive = small, poorly fitted or top-dose-only effect, or another doubt; inactive = no such curve, though single readings can be large or run the other way. Where a SMILES comes first, the peptide text is derived from it. Bridges are numbered along the chain shown (N, C = ends). [ ]: non-standard residue; d: D form. hArg = N=C(N)NCCCC[C@H](N)C(=O)O; Mpa = O=C(O)CCS

This experiment deals with Protein phosphatase 1D (Homo sapiens) (UniProt O15297). In words: Rhodamine-PBP qHTS Assay for Modulators of WT P53-Induced Phosphatase 1 (WIP1) (AID 1347425). The note with it: recombinant WIP1, Rhodamine-PBP phosphate fluorescence, real-time; series mostly up to 57.5 µM; activity change, negative = inhibition: at the top concentration. An excerpt: Assay Provider (PI): Nathan Coussens Ph.D.
Protein phosphatase 1D (Homo sapiens), sequence (O15297 whole entry, looked up): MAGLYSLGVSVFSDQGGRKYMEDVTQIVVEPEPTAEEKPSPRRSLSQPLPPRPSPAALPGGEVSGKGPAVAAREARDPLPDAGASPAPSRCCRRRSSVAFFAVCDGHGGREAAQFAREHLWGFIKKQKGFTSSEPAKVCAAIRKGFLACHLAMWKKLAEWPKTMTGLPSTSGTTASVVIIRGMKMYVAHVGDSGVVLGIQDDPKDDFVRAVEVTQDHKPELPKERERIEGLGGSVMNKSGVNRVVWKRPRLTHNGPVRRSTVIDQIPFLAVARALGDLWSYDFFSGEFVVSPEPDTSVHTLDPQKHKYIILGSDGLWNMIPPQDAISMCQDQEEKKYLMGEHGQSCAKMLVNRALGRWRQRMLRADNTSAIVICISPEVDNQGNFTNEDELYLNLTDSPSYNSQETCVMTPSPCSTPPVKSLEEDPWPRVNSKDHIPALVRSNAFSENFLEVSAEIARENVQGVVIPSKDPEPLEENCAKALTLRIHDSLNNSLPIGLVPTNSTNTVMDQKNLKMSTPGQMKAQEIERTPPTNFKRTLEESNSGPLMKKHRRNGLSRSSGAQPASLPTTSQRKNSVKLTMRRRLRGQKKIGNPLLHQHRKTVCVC
National Center for Advancing Translational Sciences (NCATS), Rockville, MD
National Institute of Health (NIH), Bethesda, Maryland
WT P53-Induced Phosphatase 1 (WIP1) is a member of the magnesium-dependent serine/threonine protein phosphatase (PPM) family and is induced by P53 in response to DNA damage. In several human cancers, the WIP1 protein is overexpressed, which is generally associated with a worse prognosis. Although WIP1 is an attractive therapeutic target, no potent, selective, and bioactive small-molecule modulator with favorable pharmacokinetics has been reported. Phosphatase enzymes are among the most challenging targets for small molecules because of the difficulty of achieving both modulator selectivity and bioavailability. Another major obstacle has been the availability of robust and physiologically relevant phosphatase assays that are suitable for high-throughput screening.
Here, we describe two orthogonal biochemical WIP1 activity assays that utilize phosphopeptides from native WIP1 substrates. We optimized a RapidFire MS assay to quantify the enzymatically dephosphorylated peptide reaction product in a 384-well format. Additionally, a redshifted Rhodamine-PBP fluorescence assay was optimized in a 1,536-well format to enable real-time WIP1 activity measurements through the detection of the orthogonal reaction product, Pi. We validated these two optimized assays by quantitative high-throughput screening against the National Center for Advancing Translational Sciences (NCATS) Pharmaceutical Collection and used secondary assays to confirm and evaluate inhibitors identified in the primary screen.
SEQUENCE No. (e.g., 1, 2, 3, etc.); […] (e.g., Cells, Incubation, Reagent, etc.); VALUE; DESCRIPTION
1; Reagent; 3 uL; WIP1 (6.7 nM), Rh-PBP (13.3 uM), columns 1-48
3; Library Compounds; 23 nL; NCATS Pharmaceutical Collection, column 5-48
4; Control Compounds; DMSO in column 2, GSK2830371 (57.5 uM, final) in 3-fold serial dilutions in column 3, GSK2830371 (1.15 uM, final) in column 4
5; Time; 1 hr; incubation
6; Detection; fluorescence (f0); ViewLux, excitation filter = 525 nm, emission filter = 598 nm
7; Reagent; 1 uL; VEPP-pS-QETFS (40 uM), columns 2-48
8; Detection; fluorescence (f1); ViewLux, excitation filter = 525 nm, emission filter = 598 nm
NOTES (numbers refer to sequence above)
1 & 2; Black medium binding Greiner 1536-well plates (# 789176-F); assay buffer: 50 mM Tris-HCl pH 7.5, 30 mM MgCl2, 1mM TCEP, 0.1 mM EGTA, 75 ug/mL BSA; dispensed with a BioRaptr liquid handler (Beckman Coulter).
3 & 4; Kalypsys pintool (equipped with 1536 pinhead, Wako USA) transfer. Tip wash sequence: DMSO, methanol, 3 sec vacuum dry.
5; Room temperature incubation.
7; VEPPL-pS-QETFS in assay buffer dispensed with a BioRaptr; final reaction conditions: 5 nM WIP1, 10 uM VEPPL-pS-QETFS, 10 uM Rh-PBP, 50 mM Tris-HCl pH 7.5, 30 mM MgCl2, 1 mM TCEP, 0.1 mM EGTA, 75 ug/mL BSA.
8; Measurement taken at 1 min intervals for 11 min. Delta readout = f1 - f0.
For `Cc1cccc(C)c1NC(=O)CC12CCCN1CCC2`, the “activity change, negative = inhibition” value is -2.7%. To `Cc1c(N(C)C)c(=O)n(-c2ccccc2)n1C` belongs 9.8%. With `CC(C)=CCC[C@@](C)(O)[C@H]1CC=C(C)CC1`, the “activity change, negative = inhibition” value was 23.2%. To `CC[N+](CC)(CC(=O)Nc1c(C)cccc1C)Cc1ccccc1` belongs 14.4%. On to `O=c1[nH]cnc2nc[nH]c12`, for which the “activity change, negative = inhibition” value was -1.62%.

In the case of `Cc1cccc(Nc2ccccc2C(=O)O)c1C`, the “activity change, negative = inhibition” value is -28.7%. To `NS(=O)(=O)c1ccc(C(=O)O)cc1` belongs -7.21%; to `CCCCCCCCCCC(CO)CCCCCCCC` (stereo not given), -3.84%. To `NCc1ccc(S(N)(=O)=O)cc1` belongs 11%. Turning to `NC(=O)CC[C@@H](N)C(=O)O`, the “activity change, negative = inhibition” value is 13%.

For `Cc1cc(C)nc(NS(=O)(=O)c2ccc(N)cc2)n1`, the “activity change, negative = inhibition” value is 7%. To `CN(C(=O)c1c(O)c2ccccc2n(C)c1=O)c1ccccc1` belongs 14.3%; to `OCC(O)CS` (stereo not given), 8.58%. Regarding `Nc1ncnc(Nc2ccccc2)n1`, the “activity change, negative = inhibition” value is 11.9%. On to `Cc1cc(OI)c(C(C)C)cc1-c1cc(C(C)C)c(OI)cc1C`, for which the “activity change, negative = inhibition” value was -4.13%. To `CCN[C@H]1CN(CCCOC)S(=O)(=O)c2sc(S(N)(=O)=O)cc21` belongs 10%; to `Cc1ccc(C(C)C)c(O)c1`, 4.77%.

As to `CCCCCCCCCCCCCCCCN`, the “activity change, negative = inhibition” value was -4.71%. To `CC1(c2ccccc2)OC(C(=O)O)=CC1=O` (stereo not given) belongs 5.72%; to `Cc1ccc(S(=O)(=O)NC(=O)NC2CCCCCCC2)cc1`, -20%. To `CC1CCN(CCCC(=O)c2ccc(F)cc2)CC1` belongs 7.14%; to `Cc1ccsc1/C=C/C1=NCCCN1C`, -1.93%; to `Cn1cc(C(=O)[C@@H]2CCc3nc[nH]c3C2)c2ccccc21`, 13.5%.

Take `NS(=O)(=O)c1cc2c(cc1C(F)(F)F)NCNS2(=O)=O`: the “activity change, negative = inhibition” value is -29.3%.

Consider `NC(=O)NC1NC(=O)NC1=O` (stereo not given), for which the “activity change, negative = inhibition” value was 17.2%. To `CC(=O)SC[C@@H](Cc1ccccc1)C(=O)NCC(=O)OCc1ccccc1` belongs 5.79%; to `CC(=O)Nc1ccc(C(=O)O)cc1`, 14.5%; to `CC(=O)Oc1cccc(O)c1`, 6.71%.

In the case of `Nc1ccc(S(=O)(=O)c2ccc(N)cc2)cc1`, the “activity change, negative = inhibition” value is 2.7%. To `CCCCCCCCCCOc1cc2c(=O)c(C(=O)OCC)c[nH]c2cc1OCC` belongs 9.27% [at 4.81 µM]; to `NC(=O)[C@@H]1CSSCCC(=O)N[C@@H](CCCCN=C(N)N)C(=O)NCC(=O)N[C@@H](CC(=O)O)C(=O)N[C@@H](Cc2c[nH]c3ccccc23)C(=O)N2CCC[C@H]2C(=O)N1` ([Mpa][hArg]GDWPC-NH2; disulfide 1-7), -1.18%. Consider `COc1ccccc1OCC(O)CO` (stereo not given), for which the “activity change, negative = inhibition” value is 2.32%. To `NS(=O)(=O)c1cc(C2(O)NC(=O)c3ccccc32)ccc1Cl` (stereo not given) belongs -3.34%. To `CC(=O)Oc1cccc(C)c1` belongs 6.78%; to `NC(=O)N[C@@H](CCC(=O)O)C(=O)O`, 6.03%. For the compound `COc1ccc(Cc2cnc(N)nc2N)cc1OC`, the “activity change, negative = inhibition” value was 3.63%.

Consider `O=C(O)C(S)C(S)C(=O)O` (stereo not given), for which the “activity change, negative = inhibition” value was -1.54%. For the compound `COc1ccc(O)cc1`, the “activity change, negative = inhibition” value is -0.0359%. Take `CC(C(=O)O)c1ccc2c(c1)Cc1cccnc1O2` (stereo not given): the “activity change, negative = inhibition” value is 16.1%. To `CCCCCC(N)=O` belongs 8.51%.

For the origin of these results see PubChem BioAssay (NCATS).
